Bioassay records (PubChem)
VACV mCherry inh: inhibitors of vaccinia virus infection (mCherry reporter signal). AID 720579. Potency, µM (doses to about 36.5 µM), for the others: at the highest dose activity change, negative = inhibition, usual class: inhibitors. hit rate 0.63% among 310,000. Vaccinia virus mCherry reporter infection, fluorescence; calls by dose curve; tested in A549 cells; also: nearly all actives have a fitted effect of over 35% in size
AMA1 RON2 block: disrupts binding of P. falciparum AMA1 to RON2; Potency, µM (highest dose often 58.2 µM), without a hit: top-dose activity change, negative = inhibition, hits mostly inhibitors; AlphaScreen AMA1-biotinylated RON2 peptide binding; hit rate 0.2% among 360,000;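 also: 0% = vehicle wells and -100% = peptide control; nearly all actives have a fitted effect of over 45% in size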
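AMA1 (3D7) with his tag at 25 nM final met compounds first, then biotinylated RON2 peptide at 25 nM; detection used donor plus acceptor beads, 10 µg/mL apiece, read by AlphaScreen after 30 min at room temperature.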
Pf growth 96h: P. falciparum growth inhibition at 96 hour, primary screen for plastid delayed-death inhibitors | P. falciparum luciferase reporter growth, 96 h | Potency, µM (highest dose often 28.7 µM), inactives show at the top dose activity change, negative = inhibition, actives largely listed as inhibitors | hit rate 6.9% among 320,000
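Parasite growth measured via integrated firefly luciferase reporter in P. falciparum. Infected erythrocytes at 2% hematocrit, 0.05% parasitemia final were treated 96 hours at 37 C under 5% CO2, and luminescence was read.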
Vaccinia Venus: vaccinia inhibition (Venus reporter); Vaccinia virus Venus reporter expression, fluorescence; Potency, µM (doses to about 36.5 µM), inactives show at the top dose activity change, negative = inhibition, most hits filed as inhibitors; hit rate 0.46% among 330,000; AID 720580; calls by dose curve; tested in A549 cells; also: nearly all actives have a fitted effect of over 30% in size
Pf growth 48h: P. falciparum growth inhibition at 48 hours (one generation) | hit rate 5.9% among 310,000 | P. falciparum luciferase growth in erythrocytes, 48 h | AID 504832 | Potency, µM (series often up to 28.7 µM), for the others: top-dose activity change, negative = inhibition, usual class: inhibitors
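Luminescence readout; reporter = integrated firefly luciferase in P. falciparum. RBC culture at 2% hematocrit, 0.1% parasitemia final, 37 C/5% CO2; decreased signal taken as growth inhibition.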
* marks the source's active call; other numbers are inactive results; i = inactive; u = inconclusive; x = no result given; ! = a repeat was not active; [ ] = dose if it differs, or a comment. In the library only some 8.7% were active in any assay of this set; here they are far more common. Unless noted, calls follow the shape of the dose curve; as a rule, active = well fitted curve in the direction sought with a large enough effect; inconclusive = small, poorly fitted or top-dose-only effect, or another doubt; inactive = no such curve, though single readings can be large; an effect the other way counts as inactive or inconclusive. Unless noted, % is scaled to controls: 0 for no effect and ±100 for the full control effect; potency is read from the fitted curve at half-maximal effect.

SMILES | VACV mCherry inh | AMA1 RON2 block | Pf growth 96h | Vaccinia Venus | Pf growth 48h
Cn1cncc1C#Cc1c(C=O)n(C)c2ccccc12 | -14% | 11% | u | -23% | 12µM*
COC(=O)c1n[nH]c2ccccc12 | x | 5% | x | -15% | 8%
COc1ccc(OC(=O)c2nc(SCc3ccc(C)cc3)ncc2Cl)cc1 | 3% | x | x | 2% | x
CCN(c1cccc(C)c1)S(=O)(=O)c1nnc(NC(=O)c2ccccc2Cl)s1 | -23% | x | x | -22% | x
COc1nc(N(C)C)nc(N(C#N)CCOC(C)=O)n1 | -8% | 13% | -8% | -15% | -8%
C=CCc1cccc(CNc2nc3ccccc3n2C(C)C)c1O | -26% | -13% | u | -21% | 4.7µM*
CCCC(=O)NC(c1ccccc1Cl)c1ccc2cccnc2c1O (stereo not given) | 1µM* | 47% | u | u | u
COc1ccc(CCNC(=O)c2cnc3sc(N4CCC(C)CC4)nn3c2=O)cc1OC | -4% | x | x | -19% | x
COc1cc(/C=N/NC(=O)c2cc(-c3ccccc3OC(C)C)nc3ccccc23)ccc1O | 13µM* | 1% | -1% | 8% | -7%
COc1ccc(NC(=O)C(=O)NCCc2csc(-c3ccc(Cl)cc3)n2)cc1OC | -14% | x | x | -4% | x
Cc1ccc(CNc2c(C=O)c(=O)[nH]c3ccccc23)cc1 | -17% | 12% | u | -6% | 0%
COc1cc(-c2cc(=O)c3c(O)cc(O)cc3o2)ccc1O | u | -3% | 13µM* | u | u
CCCCOC(=O)Nc1ccc(C(=O)OC)cc1 | x | -1% | -3% | x | 66%
CCCc1nc2ccc(Br)cc2c(=O)n1-c1ccc([N+](=O)[O-])c(C(F)(F)F)c1 | u | -8% | 34% | u | 12µM*
COC(=O)C1=C(c2ccc(F)cc2OCc2ccccc2)C[C@@H]2CC[C@H]1N2C(=O)NCc1cccc(C(F)(F)F)c1 | i | 2% | u | u | 4.7µM*
Cc1ccc(S(=O)(=O)Cn2nnnc2C(C(C)C)N2CCN(C(=O)c3ccco3)CC2)cc1 (stereo not given) | i | -6% | x | -11% | x
Cc1cc(C)cc(N(C(=O)Cn2nnc3ccccc32)C(C(=O)NCc2ccco2)c2ccncc2)c1 (stereo not given) | x | 8% | 18% | 0% | -21%
COc1ccccc1C(=O)N=Nc1c(O)[nH]c2ccc([N+](=O)[O-])cc12 | x | -6% | u | x | 10µM*
CCc1ccc(-n2c(=O)c3c4c(sc3n(Cc3ccccc3C#N)c2=O)CCC4)cc1 | -17% | x | x | -4% | x
O=C(O)c1ccccc1NC(=O)N1c2ccccc2Sc2ccccc21 | 1% | x | x | -2% | x
Cc1cc(F)ccc1NC(=O)c1cc(S(=O)(=O)N2CCc3ccccc32)cn1C | -24% | -2% | 10µM* | -30% | u
O=C(NCc1ccccc1F)C1CCCN(C(=O)N2CCOc3ccccc32)C1 (stereo not given) | -11% | x | x | -4% | x
CC1=CC(C)(C)Nc2ccc(OC(=O)CN3C(=O)CCC3=O)cc21 | i | -3% | x | 73% | 10µM*
O=S(=O)(Nc1cccc(C(F)(F)F)c1)c1cnc[nH]1 | i | 1% | 10µM* | -24% | 12%
COc1c(C)cc(C(=O)C2CCCN(Cc3cccc(C)n3)C2)cc1C (stereo not given) | x | 14% | -21% | x | u
SMILES | VACV mCherry inh | AMA1 RON2 block | Pf growth 96h | Vaccinia Venus | Pf growth 48h
COc1ccccc1NC(=O)C(Cc1ccccc1)NS(=O)(=O)c1ccc2c(c1)c(=O)n(C)c(=O)n2C (stereo not given) | -15% | x | x | -5% | x
Cc1ccc(N(C(=O)Cn2nnc3ccccc32)C(C(=O)NCc2ccco2)c2ccc(C)o2)cc1 (stereo not given) | x | -1% | u | -17% | 13µM*
N=c1n(CCN2CCCCC2)c2ccccc2n1CC(O)c1cccc(Br)c1 (stereo not given) | u | -1% | 0.74µM* | u | 0.59µM*
CCOP(=S)(OCC)SCC(=O)NC(C)(CC)C(=O)O (stereo not given) | x | -2% | 7.4µM* | x | x
CC(C)n1nnnc1SCC(=O)N1CCN(Cc2ccc3c(c2)OCCO3)CC1 | x | -3% | 10µM* | x | 12µM*
COc1ccc(-c2cc(C(F)(F)F)nc(SCC(=O)NCc3ccc(OC)c(OC)c3)n2)cc1 | -4% | x | x | -1% | x
COc1ccc2c(c1OC)CN1CCc3cc4c(cc3[C@@H]1[C@@H]2O)OCO4 | u | -9% | 9.3µM* | -3% | u
O=C(NCCCN1CCN(c2cccc(Cl)c2)CC1)c1sc2ncccc2c1-n1cccc1 | -22% | x | x | -18% | x
Cc1ccc(/C=C/C(=O)O)cc1S(=O)(=O)NCCCO | x | 8% | 36% | -14% | -2%
COc1ccc(Cn2c(SCc3ccccc3C)nc3cc(OC)c(OC)cc3c2=N)cc1 | x | x | 1.7µM* | x | 5.9µM*
Cc1ccccc1NC(=O)Cn1c(=O)n(Cc2ccc3c(c2)OCO3)c(=O)c2oc3ccccc3c21 | -6% | x | x | u | x
Cc1sc2c3ccsc3ccc2[n+]1C | -15% | -9% | 51% | -9% | 33%
Cc1ccccc1OCC(O)Cn1c(Br)nc2c1c(=O)n(C)c(=O)n2C (stereo not given) | x | 0% | u | x | 14%
COc1ccc(CC(=O)Oc2ccc(C#N)cc2)cc1 | x | -1% | u | x | 0%
O=[N+]([O-])c1ccc2ncnc(Nc3ccc4c(c3)OCCO4)c2c1 | -5% | -8% | u | -13% | 9.3µM*
O=C(c1ccccc1)N1CCC(c2nc(-c3ccc(S(=O)(=O)NCC4CCCO4)cc3)no2)CC1 (stereo not given) | u | 12% | x | u | -20%
O=C(c1ccc2c(c1)OCO2)N(Cc1cc2ccc(F)cc2nc1N1CCC(O)CC1)CC1CCCO1 (stereo not given) | 12% | x | x | 38% | x
CCOC(=O)[C@@H]1[C@H]2COc3ccc(Br)cc3[C@H]2N2C(=O)N(c3cccc(F)c3)C(=O)[C@]12C | i | -19% | 13µM* | -17% | u
CCCCc1nn2c(=O)cc(COC(=O)COc3ccc(C)cc3)nc2s1 | -10% | x | x | 1% | x
COc1cccc(C(=O)/C=C/Nc2ccc(S(=O)(=O)Nc3nc(C)cc(C)n3)cc2)c1 | i | -8% | 2.1µM* | 1% | -2%
CCCCCCCCC(=O)Nc1cc(C)ccc1OC | x | 24% | u | x | 10µM*
COc1cccc(-c2nc(CS(=O)(=O)CC(=O)Nc3ccc(C)c(Cl)c3)c(C)o2)c1 | -6% | x | x | -10% | x
Cc1ccc(-n2c(CCC(=O)O)ccc2-c2cccs2)cc1Cl | -7% | x | x | -10% | x
Cn1cncc1C#Cc1c(C=O)[nH]c2ccccc12 | -13% | 5% | 5.2µM* | -5% | 8.3µM*
CCOCc1c(C(=O)Nc2ccc3nc(N4CCOCC4)sc3c2)oc2ccccc12 | -22% | -3% | u | -27% | 15µM*
CCOC(=O)c1ccc(N2CCCCC2)c(NS(=O)(=O)c2cccc(C(F)(F)F)c2)c1 | x | -8% | 9.3µM* | x | 10µM*
COc1ccc(OCC#CCN2CCNCC2)cc1 | x | -29% | 1.9µM* | x | 16%
CCOC(=O)C1=C(O)c2ccccc2C(=O)/C1=C\c1ccc(CC)cc1 | x | u | u | x | 3.3µM*
